# Screening results: PubChem, National Center for Advancing Translational Sciences (NCATS)
# TDP1 inh – TDP1 (human) enzyme inhibition; recombinant TDP1, AlphaScreen DNA substrate cleavage; Potency, µM (doses to about 130 µM), for the others: top-dose activity change, negative = inhibition, hits mostly inhibitors; 350,000 tested, 0.28% active; further: on the % scale 0 is the no-effect control and ±100 the full control effect; nearly all actives have a fitted effect of over 40% in size
# Target sequence (Q9NUW8 whole entry, looked up): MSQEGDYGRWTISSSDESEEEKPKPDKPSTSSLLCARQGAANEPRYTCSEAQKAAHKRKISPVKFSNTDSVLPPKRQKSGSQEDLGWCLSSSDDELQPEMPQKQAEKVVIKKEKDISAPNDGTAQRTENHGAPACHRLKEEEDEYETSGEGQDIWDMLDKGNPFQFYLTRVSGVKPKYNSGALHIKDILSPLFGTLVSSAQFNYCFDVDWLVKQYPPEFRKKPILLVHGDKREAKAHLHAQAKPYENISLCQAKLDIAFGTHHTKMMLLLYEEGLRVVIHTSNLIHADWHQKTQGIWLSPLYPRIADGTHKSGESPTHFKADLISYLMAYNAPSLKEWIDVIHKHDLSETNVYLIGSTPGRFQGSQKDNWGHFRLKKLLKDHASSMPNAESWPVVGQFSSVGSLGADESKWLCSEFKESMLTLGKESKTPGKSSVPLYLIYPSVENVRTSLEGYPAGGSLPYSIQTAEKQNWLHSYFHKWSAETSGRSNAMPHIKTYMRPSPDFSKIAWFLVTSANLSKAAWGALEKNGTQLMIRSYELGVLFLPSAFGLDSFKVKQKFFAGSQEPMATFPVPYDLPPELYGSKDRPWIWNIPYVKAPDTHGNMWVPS
#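 Signal: AlphaScreen proximity between streptavidin donor and anti-FITC acceptor beads on intact substrate. Reaction: Tdp1 1 nM, substrate 15 nM final, 5 min RT after 15 min compound preincubation.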
# TDP1 cell noCPT – qHTS for Inhibitors of human tyrosyl-DNA phosphodiesterase 1 (TDP1): qHTS in cells in absence of CPT; DT40 Tdp1-/- hTDP1 cells, no CPT, ATP luminescence, 48 h; Potency, µM (series often up to 46.2 µM), for inactives: top-dose activity change, negative = growth inhibition, actives largely listed as inhibitors; AID 686978, 2013; 420,000 tested, 15% active; further: on the % scale 0 is the no-effect control and ±100 the full control effect; nearly all actives have a fitted effect of over 55% in size
#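 Stably hTDP1-transfected Tdp1-null chicken DT40 cells were treated with library compounds minus camptothecin and grown for at least 48 hr at 37 °C, after which cellular ATP was quantified by luminescence.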
# TDP1 cell CPT – growth inhibition of DT40 Tdp1-/-;hTDP1 cells with camptothecin (screen for TDP1 inhibitors); chicken DT40 Tdp1-/-;hTDP1 cells + 20 nM CPT, ATP luminescence, 48 h; Potency, µM (doses to about 46.2 µM), for the others: at the highest dose activity change, negative = growth inhibition, most hits filed as inhibitors; 420,000 tested, 12% active; AID 686979; further: on the % scale 0 is the no-effect control and ±100 the full control effect; nearly all actives have a fitted effect of over 55% in size
#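 Chicken DT40 Tdp1-/- cells complemented with human TDP1, 400 cells/well, exposed to compounds plus 20 nM camptothecin for at least 48 h at 37 C; viability read as ATP content by CellTiter-Glo luminescence.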
# ClpP mod – qHTS Assay for Activators of ClpP. purified B. subtilis ClpP, FRET peptide cleavage, 20 min. Potency, µM (series often up to 57.5 µM), for the others: at the highest dose activity change, negative = active. 340,000 tested, 1.9% active; active means well fitted falling curve with a large enough effect; inconclusive means small, poorly fitted or top-dose-only effect; inactive means no such curve, though single readings can be large or run the other way; further: the source files actives as falling curves though it sought activators and does not explain the sign; nearly all actives have a fitted effect of over 65% in size
#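 Buffer: 100 mM Tris/HCl pH8, 100 mM KCl, 0.05% low protease BSA, 2.5% glycerol, 0.01% Tween-20. ClpP 10 microg/mL final; 20 min RT; delta FRET normalized to ADEP and DMSO controls.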
# Starred values were filed as active, the others as inactive; ? = inconclusive; nt = not tested or not shown; [ ] = remark or other dose. Only some compounds are listed: those with a hit (about 17% of all), similar ones and a draw of the others. Unless noted, the call rests on the fitted dose curve; in most records, active means well fitted curve in the direction sought with a large enough effect; inconclusive means small, poorly fitted or top-dose-only effect, or another doubt; inactive means no such curve, though single readings can be large; an effect the other way counts as inactive or inconclusive. Potency means the concentration at half of the fitted maximal effect.
SMILES,TDP1 inh,TDP1 cell noCPT,TDP1 cell CPT,ClpP mod
Cc1ccc(Nc2nc(N)nc(N)c2N=O)cc1Cl,nt,13µM*,10µM*,2%
CC1C(=O)NN=C1C(=O)N/N=C/c1ccco1 (stereo unspecified),0%,?,?,nt
Cc1ccc(C(=O)Nc2ccccc2N2CCCCC2)o1,5%,?,26µM*,-5%
CCOc1ccc(C(=O)N2CCC(c3ccncc3)CC2)cc1,3%,?,13µM*,-1%
OC1CCN(Cc2nc(Cc3ccccc3Cl)no2)CC1,0%,-8%,-4%,nt
COc1ccc(CN(C)C(=O)Cc2c[nH]c3ccccc23)cc1,nt,-1%,-3%,-1%
CCN(CC)CCCN=Cc1c(-c2ccccc2)[nH]n(-c2nc3ccccc3s2)c1=O,5%,?,-22%,nt
O=c1[nH]cnc2c([N+](=O)[O-])cccc12,4%,2%,-18%,-1%
CC(N)c1ccc(Cl)cc1Cl (stereo unspecified),3%,-2%,3%,-2%
Cc1ccc(-c2cc(NC(=O)c3ccccc3Cl)on2)cc1,7%,-14%,?,-5%
Cn1c(=O)[nH]c2cc(-c3noc(-c4ccc(F)cc4)n3)ccc21,1%,5%,5%,1%
CC1C/C(=C/c2ccncc2)C(=O)/C(=C/c2ccncc2)C1 (stereo unspecified),6%,0.58µM*,0.65µM*,1%
COc1cccc(CNC(=O)COC(=O)c2nc(Cl)c(Cl)c(Cl)c2Cl)c1,-7%,?,0.0082µM*,-11%
COc1cc(CNn2nnnc2N)cc(Br)c1OCc1c(Cl)cccc1Cl,6%,21µM*,18µM*,0%
O=C1C(=Cc2ccco2)CCCC1=Cc1ccco1,nt,?,23µM*,nt
Cc1ccccc1NC(=S)N(Cc1cccnc1)Cc1ccccc1Cl,4%,-28%,16%,nt
O=C(O)c1ccc(COc2ccccc2/C=C2\NC(=O)N(Cc3ccc(F)cc3)C2=O)cc1,-5%,?,1%,nt
CC1CC(C)CN(S(=O)(=O)c2ccc(NC(=O)C3CSC4(C)CCC(=O)N34)cc2)C1 (stereo unspecified),nt,?,23µM*,1%
COc1cc2cc(C(=O)N3CCc4ccccc4C3)[nH]c2cc1OC,3%,4%,-4%,-27%
Cc1ccc(Sc2ccc(N3CCC(C(=O)Nc4ccc(Cl)cc4)CC3)nn2)cc1,2%,18µM*,15µM*,-1%
O=C(NCC1CCCO1)C(c1ccncc1)N(Cc1cccs1)C(=O)Cn1nnc(-c2ccc(F)cc2)n1 (stereo unspecified),3%,-10%,-10%,nt
Cc1ncoc1C(=O)NC1CCCc2c1cnn2-c1cc(F)cc(F)c1 (stereo unspecified),nt,26µM*,-29%,1%
CCN(CC)c1ccc(/C=N/NC(=O)Nc2ccccc2)cc1,8%,?,?,4%
OCCCn1c(C(CO)Nc2nc(-c3ccc(Cl)cc3)cs2)nc2ccccc21 (stereo unspecified),nt,16µM*,?,-2%
N#CCC(=O)Nc1ccc(C(=O)OCC(=O)N2CCN(C(=O)c3ccco3)CC2)cc1,45µM*,2%,6%,-2%
SMILES,TDP1 inh,TDP1 cell noCPT,TDP1 cell CPT,ClpP mod
CCCc1nnc(SCC(=O)O)n1CC,1%,13%,-15%,0%
COc1ccc(-c2nnn3c2nc(NCCc2ccc(OC)c(OC)c2)c2ccccc23)cc1,6%,9.2µM*,8.2µM*,1%
Cc1nc2c(C)c(C)c(C)c(C)c2nc1C,1%,-5%,7%,nt
COc1ccc(Cl)cc1NC(=O)c1ccoc1C,-2%,-12%,-15%,-1%
CC(=O)Nc1ccccc1-c1nc2ccccc2n(CC(=O)Nc2ccc(C)c(Cl)c2)c1=O,3%,-3%,-8%,1%
CN(C)c1ccc(CNC(=O)CN2C(=O)C3CCCCN3c3ccc(C(=O)N4CCCC4)cc32)cc1 (stereo unspecified),-1%,?,23µM*,-5%
Nc1cccc(-c2cn3ccsc3n2)c1,7%,-13%,5%,-16%
CCOc1ccc(NC(=O)C2CCCN(c3ccc(Sc4ccc(C)cc4)nn3)C2)cc1 (stereo unspecified),-1%,-21%,-14%,1%
CCN(CC)S(=O)(=O)c1ccc2c(c1)c(=O)c(C(=O)N1CCN(c3ccccc3OC)CC1)cn2C,0%,?,-1%,0%
CC(=O)[C@H]1CC[C@H]2[C@@H]3C=CC4=CC(=O)CC[C@@]4(C)[C@H]3CC[C@]12C,4%[56.1 µM],nt,nt,nt
CC(C)N1CC2(CC(c3ccccc3C(F)(F)F)=NO2)CN1C(=O)c1ccc(C(C)(C)C)cc1 (stereo unspecified),nt,21µM*,16µM*,-1%
CCn1c(/C=C/c2ccccc2)nc2ccccc2c1=O,6%,?,?,-2%
CCOc1ccccc1N1CC(C(=O)N2CCc3ccccc3C2)CC1=O (stereo unspecified),0%,15µM*,16µM*,-1%
Nc1nc2ccccc2n1/N=C/c1cccnc1,nt,-15%,-5%,0%
O=C(c1sc2ccccc2c1Cl)N(Cc1ccccc1)C1CCS(=O)(=O)C1 (stereo unspecified),2%,?,-30%,-1%
CC1=NN(S(=O)(=O)c2ccc(C)cc2)C(=O)c2ccccc2O1,-1%,?,?,-3%
CC1(c2nnnn2C2CCCCC2)CCC(=O)N1Cc1ccc2c(c1)OCO2 (stereo unspecified),nt,-19%,-3%,1%
Cn1c(=O)c2sccc2n2c(CCCC(=O)Nc3ccc(Oc4ccc(Cl)cc4)cc3)nnc12,0%,18µM*,?,-4%
Cc1ccccc1CSCc1ccc(C(=O)NCCCN2CCOCC2)o1,1%,2%,-2%,-1%
Cc1ccc(C(C)(C)C)cc1S(=O)(=O)Nc1ncnc2sccc12,-1%[56.1 µM],1%,-1%,1%
CCOC(=O)C1=CN(Cc2ccco2)S(=O)(=O)NC1c1cccc(OC)c1 (stereo unspecified),0%[56.1 µM],-27%,?,0%
CCOC(=O)c1c(C)n(-c2ccccc2)c2ccc(OC(=O)c3cc(OC)cc(OC)c3)cc12,3%[12.3 µM],21µM*,?,-1%
CCC1CN(CCC(=O)N2CCN(c3ncccn3)CC2)Cc2cc(OC)ccc2O1 (stereo unspecified),nt,-14%,-3%[9.04 µM],nt
OC[C@@H]1CN(Cc2cccnc2)C[C@H](n2cnc3c(N4CCN(c5ccccc5)CC4)ncnc32)O1,nt,16µM*,?,-5%
CN(CC(=O)Nc1ccc(Cl)c(C(F)(F)F)c1)C(=O)CCN1C(=O)C2CC=CCC2C1=O (stereo unspecified),nt,?,9.2µM*,?
O=C(COc1ccc2ccccc2c1)Nc1ccc(O)c(-c2nc3ccccc3o2)c1,nt,?,?,-4%
